Laboratory results taken from PubChem BioAssay AID1851 (National Center for Advancing Translational Sciences (NCATS), 2009).
Hit rate of the full screen: of about 16,000 compounds, about 5,700 (36%) were called active. About 24% were inconclusive and are not listed. The list shows a part of the results. Values without a mark were called inactive. The call rests on the fitted dose curve; in most records, active means well fitted curve in the direction sought with a large enough effect; inconclusive means small, poorly fitted or top-dose-only effect, or effect the other way; inactive means no such curve, though single readings can be large or run the other way.
On the % scale 0 is the no-effect control and ±100 the full control effect.

The compounds below were run against Cytochrome P450 1A2 (Homo sapiens) (UniProt P05177) (assay: Cytochrome panel assay with activity outcomes). Conditions: recombinant CYP, pro-luciferin dealkylation, luminescence, p450-cyp1a2; series mostly up to 57.1 µM; activity, negative = inhibition: at the top concentration.
Cytochrome P450 1A2 (Homo sapiens), sequence (P05177 whole entry, looked up): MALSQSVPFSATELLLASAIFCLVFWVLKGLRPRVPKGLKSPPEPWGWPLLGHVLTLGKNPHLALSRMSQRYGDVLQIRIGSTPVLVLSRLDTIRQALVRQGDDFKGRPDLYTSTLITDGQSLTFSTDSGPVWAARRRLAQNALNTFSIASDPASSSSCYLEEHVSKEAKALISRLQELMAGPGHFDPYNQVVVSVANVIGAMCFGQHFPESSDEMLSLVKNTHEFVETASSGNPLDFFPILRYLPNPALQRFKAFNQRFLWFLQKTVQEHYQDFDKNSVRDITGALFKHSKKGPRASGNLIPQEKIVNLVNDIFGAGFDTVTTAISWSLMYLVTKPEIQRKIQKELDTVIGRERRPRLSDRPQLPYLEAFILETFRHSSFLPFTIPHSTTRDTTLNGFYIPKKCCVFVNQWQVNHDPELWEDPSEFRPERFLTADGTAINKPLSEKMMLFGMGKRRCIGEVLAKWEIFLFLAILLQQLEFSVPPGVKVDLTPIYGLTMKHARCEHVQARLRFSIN
`O=C(NCCCN1CCN(c2ccccc2F)CC1)C1CCC(=O)N1C1CCCCC1` (stereo not drawn) was tested, and the “activity, negative = inhibition” value was 0.883%. For `O=C(c1n[nH]c(=O)c2ccccc12)N1CCN(C2c3ccccc3-c3ccccc32)CC1`, the AC50 was 15.8 µM (active). For `CCCc1nnc(NC(=O)CCC(=O)NCc2ccccc2OC)s1`, the “activity, negative = inhibition” value was -21.1%. `COc1ccccc1C/C(N)=N/OC(=O)c1ccc(C)c([N+](=O)[O-])c1` was tested, and the AC50 was 14.1 µM (active). With `CCCCC(=O)Nc1sc2c(c1C(=O)OCC)CCC(C=O)=C2Cl` the AC50 was 2.51 µM (active). With `CCCc1nnc(SCC(=O)O)n1/N=C/c1ccc2c(c1)OCO2` the AC50 was 15.8 µM (active). For `Cc1cccc(NC(=O)Cn2c(=O)n3nc(CCn4nc(C)cc4C)nc3c3ccccc32)c1`, the “activity, negative = inhibition” value was -14.4%. In the case of `Cc1nn(C(=O)c2ccco2)c(C)c1Sc1ccccc1`, the AC50 is reported as 15.8 µM (active). In the case of `O=C(NCc1ccccc1)c1cccc(COc2cccc(Cl)c2)c1`, the AC50 is reported as 17.8 µM (active). For `CCN1C(=O)[C@H]2[C@H]3[C@H](O)[C@H](O)C/C(=N/NC(=O)OCc4ccccc4)[C@@H]3CC[C@@H]2C1=O`, the “activity, negative = inhibition” value was -2.34% [at 11.4 µM]. In the case of `Cn1c(=O)c(-c2ccccc2)nc2cnc(N3CCNCC3)nc21`, the AC50 is reported as 12.6 µM (active). In the case of `CN(Cc1ccco1)c1ncnc2ccc(-c3ccc4c(c3)OCO4)cc12`, the AC50 is reported as 0.501 µM (active). `Oc1ccccc1-c1nnc(-c2ccc(C(F)(F)F)cc2)o1` was tested, and the AC50 was 5.01 µM (active). For `COc1ccc(S(=O)(=O)Nc2ccc(S(=O)(=O)N3CCCCC3)cc2)cc1C`, the “activity, negative = inhibition” value was -7.68%. With `Cc1ccc(Nc2c([N+](=O)[O-])ccc3c2=NC2(CCCCC2)N=3)cc1` the AC50 was 15.8 µM (active). For `O=C1S/C(=C/c2ccc(N3CCOCC3)o2)C(=O)N1Cc1ccc(F)cc1`, the AC50 was 3.55 µM (active). In the case of `COc1ccc(-c2cc(C(=O)Nc3cc(OC)c(OC)c(OC)c3)no2)cc1OC`, the “activity, negative = inhibition” value is reported as -24.1%. For `C[C@@H]1/C=C\CC(=O)OC[C@H]2O[C@@H](C=C[C@@H]2O)[C@H](C)/C=C\CC(=O)OC[C@H]2O[C@H]1C=C[C@@H]2O`, the activity, negative = inhibition was 7.11% [at 11.4 µM]. `CN(C)c1nc(N)c(C(=O)N=C(N)N)nc1Cl` was tested, and the AC50 was 1 µM (active). With `COc1ccc(S(=O)(=O)n2ccc(-c3cnc(-c4ccccc4)s3)n2)cc1` the AC50 was 1.12 µM (active). In the case of `CCOc1ccc(NC(=O)Cn2nnc(C(=O)NCc3ccccc3OC)c2N)cc1`, the “activity, negative = inhibition” value is reported as -18.2%. With `Fc1cccc(/C=N\N=C/c2cccc(F)c2)c1` the AC50 was 0.2 µM (active). `CCOC(=O)C(CC)(CC)C(=O)/C=C/c1ccc(Br)cc1` was tested, and the AC50 was 2.51 µM (active). `c1ccc(Nc2ncnc3ccc(-c4cccnc4)cc23)cc1` was tested, and the AC50 was 0.0794 µM (active). With `O=C1O[C@H](CN2CCOCC2)CN1/N=C\c1ccc([N+](=O)[O-])o1` the AC50 was “inactive”. `O=C(NCC1CCCO1)C1CCC(=O)N1CCc1ccccc1` (stereo not drawn) was tested, and the “activity, negative = inhibition” value was -5.31%. In the case of `Cc1ccc(C2Nc3ccccc3C(=O)N2Cc2ccco2)cc1` (stereo not drawn), the AC50 is reported as 15.8 µM (active). `Cc1cc2cc(C)c3nnc(SCC(=O)NCc4ccc5c(c4)OCO5)n3c2cc1C` was tested, and the AC50 was 20 µM (active). With `O=C(NNS(=O)(=O)c1ccc(Cl)cc1)NC1CCCCC1` the “activity, negative = inhibition” value was 5.14%. `O=C(COC(=O)c1ccccc1Nc1cccc(C(F)(F)F)c1)NCc1ccco1` was tested, and the AC50 was 5.01 µM (active). `COC(=O)N1CCC2(CCCN(Cc3cc(C(F)(F)F)cc(C(F)(F)F)c3)C2)CC1` was tested, and the “activity, negative = inhibition” value was 13.1%. `CC(C)(Oc1ccc(-c2cccc3ccccc23)cc1)C(=O)O` was tested, and the activity, negative = inhibition was 8.77% [at 11.4 µM]. `CC1CCC(O)([C@](C)(C(=O)O)c2ccccc2)CC1` (stereo partly drawn) gave an activity, negative = inhibition of -4.6% [at 11.4 µM]. For `CCOC(=O)C1C(=O)C=C(/C=C/c2ccccc2)CC1c1ccc(Cl)cc1` (stereo not drawn), the AC50 was 5.01 µM (active). `CO[C@@H]1COC(=O)[C@H](CCSC)NC(=O)C/C=C\[C@@H](C)COC(=O)[C@@H]2CCCN2C(=O)C/C=C\[C@H]1C` gave an activity, negative = inhibition of 7.24% [at 11.4 µM]. For `Cc1ccc(CNC(=O)[C@H]2C[C@@H]2[C@H](NP(=O)(c2ccccc2)c2ccccc2)c2ccccc2)c(F)c1F`, the “activity, negative = inhibition” value was -17.4%. `COc1ccc2c(c1OC)C(=O)OC2Nc1ncccc1C` (stereo not drawn) was tested, and the “activity, negative = inhibition” value was -10.2%. In the case of `Cc1cc(C)c(S(=O)(=O)N2CCCCC2)c(C)c1N(C)S(=O)(=O)c1ccccc1`, the “activity, negative = inhibition” value is reported as 8.05%. For `CCOc1cc(/C=C2/C(=N)N3C=CSC3=NC2=O)ccc1OCCCOc1ccccc1C`, the “activity, negative = inhibition” value was -27.4%. In the case of `O=C(c1ccco1)N(CCC(c1ccccc1)c1ccco1)Cc1ccco1` (stereo not drawn), the AC50 is reported as 14.1 µM (active). With `C=CCNc1nc(SCC=C)nc2ccsc12` the AC50 was 0.501 µM (active). `CC(C)CN1CC[C@@]2(CCCN(C(=O)c3cnccn3)C2)C1` was tested, and the “activity, negative = inhibition” value was -15.1%. `NS(=O)(=O)c1cc(Cl)c(Cl)c(S(N)(=O)=O)c1` showed an activity, negative = inhibition of -15.8% [at 25.6 µM]. Work on `O=C(NNS(=O)(=O)c1ccccc1)c1cccnc1` yielded an activity, negative = inhibition of 2.15% [at 2.29 µM]. In the case of `CCCN[C@@H](C)C(=O)Nc1ccccc1C`, the “activity, negative = inhibition” value is reported as -15.8%. With `O=C(O)COc1c(Cl)cc(Cl)c2cccnc12` the activity, negative = inhibition was -1.3% [at 2.29 µM]. With `O=C(Cn1cccc1C(=O)c1ccccc1)NCc1cccs1` the AC50 was 20 µM (active). `Cc1cccc(CNc2ncnc3ccc(-c4cccnc4)cc23)c1` was tested, and the AC50 was 0.316 µM (active). Work on `O=C(O)CSc1nc2ccccc2[nH]1` yielded an activity, negative = inhibition of -19.8% [at 11.4 µM]. With `CN(C(=O)CC(NC(=O)c1ccccc1)(c1ccccc1)c1ccccc1)c1ccccc1` the “activity, negative = inhibition” value was -7.59%. `COc1cc(-c2ccc(=O)[nH]n2)ccc1OC(F)F` was tested, and the AC50 was 5.01 µM (active). In the case of `Cn1c(CN2CCOCC2)nnc1SCc1ccccc1`, the “activity, negative = inhibition” value is reported as 2.44%. `Cc1nn(C)c(Cl)c1NC(=O)OCc1ccc(F)cc1` was tested, and the AC50 was 14.1 µM (active). `C/C(=N\NC(=O)c1ccc(Br)cc1)c1ccccc1` was tested, and the AC50 was 1.41 µM (active). For `CCn1c2ccccc2c2cnc(N=CN(C)C)c(C#N)c21`, the AC50 was 1.41 µM (active). With `Cc1ccccc1OCC(=O)N/N=C1\CCOc2c(C)cccc21` the “activity, negative = inhibition” value was -14%. `C[C@H]1COC(=O)[C@H]2CCCN2C(=O)[C@@H](C)COC(=O)[C@H](Cc2ccccc2)NC1=O` was tested, and the activity, negative = inhibition was -1.22% [at 11.4 µM]. `O=C(O)NCC1CCCCC1` (tested in a mixture with another compound) gave an activity, negative = inhibition of -10.2% [at 11.4 µM]. For `COCCn1c(=O)c(C)nc2cnc(Oc3cccc(Cl)c3)nc21`, the AC50 was 12.6 µM (active). In the case of `O=C(c1ccc(N2CCCCC2)c([N+](=O)[O-])c1)N(Cc1ccccc1)c1ccccn1`, the AC50 is reported as 14.1 µM (active). `C[C@H](O)C(=O)C1=Nc2c(nc(N)[nH]c2=O)NC1` was tested, and the “activity, negative = inhibition” value was -9.29%. With `O=C(COC(=O)c1cccnc1)c1ccc(Cl)c(Cl)c1` the AC50 was 0.891 µM (active). In the case of `COC(=O)[C@@]1(Cc2ccc(F)cc2)[C@@H]2C(=CC(=O)[C@H]2CC(=O)C(=O)N(C)C)CN1C(=O)c1ccccc1`, the AC50 is reported as “inactive”.
